{
  "source": "PubChem BioAssay (NCI)",
  "note": "Compounds without any hit were thinned out: in the full panel of roughly 79,000, 15% have a hit. A number with no mark means an inactive call. Activity calls are given as the source filed them. No stated cut-off is given here; in the data, active means growth inhibition above about 70%; inactive means the rest.",
  "data": [
    {"assay": "NCI Yeast Anticancer Drug Screen. Data for the rad50 strain (AID 155);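 further: 0% = growth of vehicle-only cultures of the same strain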", "settings": "S. cerevisiae rad50 strain growth inhibition; at 50.0 µM; active compounds read high", "outline": "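Readout: growth inhibition relative to vehicle-treated cultures. Compound exposure was carried out in a genetically defined yeast strain deficient in DNA damage repair.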", "values": [
      {"smiles": "O=C(O)CC(C(=O)O)C1c2ccccc2-c2ccccc21", "note": "(stereo not given)", "growth inhibition": "-0.1%"},
      {"smiles": "COc1ccc(C(=O)NNC(=O)c2ccccc2)cc1", "growth inhibition": "11.9%"},
      {"smiles": "Cc1cc(NCCN(C)C)nc(Nc2ccc(Cl)cc2)n1", "growth inhibition": "50.8%"},
      {"smiles": "O=C1CC2(C(=O)N1CN1CCOCC1)c1ccccc1-c1ccccc12", "growth inhibition": "-7.55%"},
      {"smiles": "CCCCCN(C(=O)c1ccccc1C(=O)N(CCCCC)c1ccccc1)c1ccccc1", "growth inhibition": "15.3%"},
      {"smiles": "Brc1nccs1", "growth inhibition": "-21.9%"},
      {"smiles": "COC(=O)N/N=C(\\C)CC(=O)Nc1ccc(Cl)cc1", "growth inhibition": "-22.9%"},
      {"smiles": "CCCCCCCCCC1OCCCO1", "growth inhibition": "-14.3%"},
      {"smiles": "CC(=O)OC(C)C(O)C(O)C(/C=C/C1CC=CC(=O)O1)OC(C)=O", "note": "(stereo not given)", "growth inhibition": "32.2%"},
      {"smiles": "O=C1C=Cn2cc(-c3ccccc3)c(-c3ccccc3)c21", "growth inhibition": "-13.3%"},
      {"smiles": "CCOC(=O)CNC(=O)C(Cc1ccccc1)NC(=O)c1ccccc1NC(=O)c1ccccc1", "note": "(stereo not given)", "growth inhibition": "28.8%"},
      {"smiles": "CN(C)c1ccc2c(c1)Cc1cc(NC(=O)CCC(=O)O)ccc1-2", "growth inhibition": "8.7%"},
      {"smiles": "CC(C)CCN(C(=O)CCl)c1ccccc1", "growth inhibition": "59%"},
      {"smiles": "CC=NC(C)(C)C", "growth inhibition": "-7.25%"},
      {"smiles": "CC(=O)CCCCCCCCCCCCCC(C)=O", "growth inhibition": "-18.1%"},
      {"smiles": "CNCC(OCCc1ccccc1)c1ccc(O)c(O)c1", "note": "(stereo not given)", "growth inhibition": "5.85%"},
      {"smiles": "O=C(Nc1ccc(Cl)cc1C(=O)O)c1ccc([N+](=O)[O-])cc1", "growth inhibition": "23.1%"},
      {"smiles": "Nc1ccn(C2OC(COC(=O)C34CC5CC(CC(C5)C3)C4)C(O)C2O)c(=O)n1", "note": "(stereo not given)", "growth inhibition": "-14.5%"},
      {"smiles": "N#Cc1ccccc1N=Nc1nc(N)c(C(N)=O)[nH]1", "growth inhibition": "22.2%"},
      {"smiles": "CC(=O)OC(Cc1ccc2ccccc2n1)(C(F)(F)F)C(F)(F)F", "growth inhibition": "-17.6%"},
      {"smiles": "O=C(Nc1ccccc1Cl)c1ccc([N+](=O)[O-])cc1", "growth inhibition": "11.4%"},
      {"smiles": "C=C(C)CNCCN", "growth inhibition": "36.1%"},
      {"smiles": "O=C1Cn2c(cc(=O)c3ccccc32)O1", "growth inhibition": "37.5%"},
      {"smiles": "O=C1CCCCCCCCCCC1", "growth inhibition": "-8.1%"},
      {"smiles": "Cc1ccccc1-n1c(C)nc2cc(NC(N)=S)ccc2c1=O", "growth inhibition": "-19.1%"},
      {"smiles": "CN(C)S(=O)(=O)c1nc2nc[nH]c(=O)c2[nH]1", "growth inhibition": "-3.2%"},
      {"smiles": "Cc1cc(C)nc(C)c1.[Cl-].[Cl-].[Cl-].[Cl-].[Pt+2]", "growth inhibition": "8.9%"},
      {"smiles": "CCN(CC)CCNC(=O)c1ccc(C)c(OCc2ccccc2)c1[N+](=O)[O-]", "growth inhibition": "-9.4%"},
      {"smiles": "CN(C)CCOC(=O)C(O)C1CCCCC1", "note": "(stereo not given)", "growth inhibition": "-14.3%"},
      {"smiles": "CC(C)CC(C)Cc1ccncc1", "note": "(stereo not given)", "growth inhibition": "0.4%"},
      {"smiles": "CN1CC2(CO)C(c3ccccn3)N(C)C(c3ccccn3)C(CO)(C1)C2O", "note": "(stereo not given)", "growth inhibition": "2.5%"},
      {"smiles": "Oc1ccc(N=Cc2ccc3ccccc3n2)cc1", "growth inhibition": "36%"},
      {"smiles": "CCCCCN(CCCCC)CC(O)c1cc(-c2ccccc2)nc2c(Cl)cc(Cl)cc12", "note": "(stereo not given)", "growth inhibition": "42%"},
      {"smiles": "CCOC(=O)C1C(c2cc(OC)c(OC)c(OC)c2)c2cc3c(cc2OC1(C)OC)OCO3", "note": "(stereo not given)", "growth inhibition": "5.55%"},
      {"smiles": "C[CH2][GeH][CH2]C.C[CH2][Ge]([CH2]C)[CH2]C", "growth inhibition": "95.2% (active)"},
      {"smiles": "CCOC(=O)C12CC(COc3ccc([N+](=O)[O-])cc3)ON1OC(COc1ccc([N+](=O)[O-])cc1)C2", "note": "(stereo not given)", "growth inhibition": "23.9%"},
      {"smiles": "CC1(c2ccccc2)OC1(C)c1ccccc1", "note": "(stereo not given)", "growth inhibition": "5.7%"},
      {"smiles": "CCNc1ccc(S(=O)(=O)O)cc1C(=O)O", "growth inhibition": "0.45%"},
      {"smiles": "CCC1([N+](=O)[O-])CC2C=CC1C2", "note": "(stereo not given)", "growth inhibition": "2.2%"},
      {"smiles": "CN(C)C1C(CO)C(CO)C1(C)C", "note": "(stereo not given)", "growth inhibition": "-5.5%"}
    ]}
  ]
}
